Compound activity as filed in PubChem.
RPL19A TOR yeast: modulators of TOR pathway RPL19A-GFP in S. cerevisiae; 330,000 tested, 0.3% active; AID 2025; S. cerevisiae RPL19A-GFP strain, flow cytometry, 3 h; active compounds read low; percent response vs DMSO, % at 10 µM;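 active = percent response vs DMSO below 50%; inconclusive = fewer than 70 events counted for the yeast strain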;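 also: median channel GFP fluorescence of the barcoded RPL19A-GFP strain; ratio of sample median GFP to plate DMSO average so 100% = DMSO; lower means less RPL19A-GFP as with rapamycin TOR inhibition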
AGP1 TOR yeast: modulators of TOR pathway AGP1-GFP in S. cerevisiae. 320,000 tested, 0.02% active. S. cerevisiae AGP1-GFP multiplex flow cytometry, 3 h; GFP as percent of DMSO wells. GFP response vs DMSO, % at 10 µM;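 active = GFP response relative to DMSO above a set limit, near screen average plus 3 SD, cut at about 150% in these data; inconclusive = fewer than 70 cells counted for the yeast strain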;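 also: median GFP channel fluorescence of the gated AGP1 strain per well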
CIT2-GFP yeast: modulators of TOR pathway CIT2-GFP in S. cerevisiae; GFP response vs DMSO, % at 10 µM; S. cerevisiae CIT2-GFP strain, flow cytometry, 3 h; 100 means same as DMSO wells; 320,000 tested, 0.065% active;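 active = GFP response relative to DMSO above a set limit, near the screen mean plus 3 SD, cut at about 150% in these data; inconclusive = Fewer than 70 cells measured for a yeast strain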;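 also: ratio of well median GFP fluorescence to mean of DMSO wells on the plate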
MEP2 TOR yeast: yeast TOR pathway MEP2-GFP modulation | S. cerevisiae MEP2-GFP strain, flow cytometry GFP, 3 h; 100% = DMSO control level | GFP response vs DMSO, % at 10 µM | 330,000 tested, 0.51% active | AID 2016;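 active = GFP response versus DMSO above a set limit, roughly screen mean plus 3 SD, cut at about 180% in these data; inconclusive = fewer than 70 cells counted for a yeast strain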;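 also: median GFP fluorescence of the barcode-gated MEP2-GFP cells per well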
DSG3 Ab inh: human desmoglein-3 autoantibody binding inhibition; P32926; DSG3-coupled beads, scFv-anti-DSG3-GFP binding, flow cytometry; active compounds read low; binding (percent of control), % at 10 µM; 310,000 tested, 0.48% active; AID 588358;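 active = binding more than 3 SD below its plate's average and above zero; inconclusive = below that plate limit but binding exactly zero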;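 also: hits lower antibody fragment binding to DSG3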
Target sequence (P32926 whole entry, looked up, the tested form may be a part): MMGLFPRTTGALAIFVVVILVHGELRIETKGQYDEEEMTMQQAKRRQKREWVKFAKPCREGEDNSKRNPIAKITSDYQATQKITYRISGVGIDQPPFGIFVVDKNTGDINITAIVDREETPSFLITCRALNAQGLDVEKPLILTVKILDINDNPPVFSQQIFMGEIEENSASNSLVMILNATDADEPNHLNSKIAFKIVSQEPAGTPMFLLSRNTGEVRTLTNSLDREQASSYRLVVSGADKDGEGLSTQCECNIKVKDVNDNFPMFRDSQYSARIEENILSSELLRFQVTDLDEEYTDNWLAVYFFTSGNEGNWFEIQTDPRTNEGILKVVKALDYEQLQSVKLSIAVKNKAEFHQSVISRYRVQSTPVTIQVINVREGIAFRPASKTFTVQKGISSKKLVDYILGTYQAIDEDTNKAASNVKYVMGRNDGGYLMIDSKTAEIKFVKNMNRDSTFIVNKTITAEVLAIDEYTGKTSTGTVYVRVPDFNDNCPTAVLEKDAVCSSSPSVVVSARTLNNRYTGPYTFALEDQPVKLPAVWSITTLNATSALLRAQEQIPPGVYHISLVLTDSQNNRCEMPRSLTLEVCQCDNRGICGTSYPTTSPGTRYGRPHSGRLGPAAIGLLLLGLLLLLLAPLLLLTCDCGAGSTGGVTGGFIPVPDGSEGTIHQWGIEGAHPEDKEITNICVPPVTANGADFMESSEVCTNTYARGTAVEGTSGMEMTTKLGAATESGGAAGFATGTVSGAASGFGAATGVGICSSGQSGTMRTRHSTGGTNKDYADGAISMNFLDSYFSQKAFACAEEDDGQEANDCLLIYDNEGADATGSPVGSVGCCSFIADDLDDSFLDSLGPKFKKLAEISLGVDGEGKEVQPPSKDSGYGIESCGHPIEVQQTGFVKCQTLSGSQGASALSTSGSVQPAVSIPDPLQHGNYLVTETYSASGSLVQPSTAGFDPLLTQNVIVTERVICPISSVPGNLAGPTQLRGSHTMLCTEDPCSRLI
LAP4 TOR yeast: modulators of TOR pathway LAP4-GFP in S. cerevisiae; GFP response vs DMSO, % at 10 µM; 320,000 tested, 0.34% active; S. cerevisiae LAP4-GFP multiplex, flow cytometry GFP, 3 h; median GFP as percent of DMSO wells;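 active = GFP response vs DMSO above a set limit, about the screen mean plus 3 SD, cut at about 150% in these data; inconclusive = under 70 cell events counted for the yeast strain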
Starred values were filed as active, the others as inactive; ? = inconclusive; . = not tested or not shown; [ ] = remark or other dose. An excerpt weighted towards active compounds, which were near 1.2% of everything screened.

SMILES	RPL19A TOR yeast	AGP1 TOR yeast	CIT2-GFP yeast	MEP2 TOR yeast	DSG3 Ab inh	LAP4 TOR yeast
CCCCCCC(NC(=O)c1ccc(C)cc1)C(=O)O (configuration not stated)	.	.	.	.	103	.
CCOc1ccc2nc(SCC(=O)NC3CCCc4ccccc43)sc2c1 (configuration not stated)	105	109	106	106	64*	103
CN1Cc2sc(NC(=S)NC(=O)c3ccccc3)c(C#N)c2CC1(C)C	106	110	161*	157	105	155*
COC(=O)c1ccc(CSc2nc3ccc(Cl)cc3[nH]2)o1	.	97	95	104	118	100
C[C@]12c3[nH]c4ccc(Cl)cc4c3CCN1C(=O)[C@@H](CC(=O)NCCC1=CCCCC1)C[C@@H]2C(=O)N1CCCCC1	.	.	.	.	101	.
COc1ccc(S(=O)(=O)N2CCC(C(N)=O)(N3CCCCC3)CC2)cc1	97	105	93	101	110	106
CCCCOC(=O)c1ccc(NC(=S)NC(=O)c2c(Cl)cnn2C)cc1	104	101	101	105	113	102
O=C(NCc1ccncc1)c1cc(-c2ccc(Cl)cc2)oc1C(F)(F)F	91	101	95	94	107	109
CN(CC(=O)NC1CCCCC1)S(=O)(=O)c1ccc2c(c1)c(=O)n(C)c(=O)n2C	102	102	102	102	98	94
Cc1ccc(SSc2cc(C)ccc2N)c(N)c1	99	88	101	82	65*	131
OCC(O)C1OC(Nc2ccc(Cl)cc2)C(O)C1O (configuration not stated)	56	?	?	310*[may fluoresce violet]	100	115
CC(C)c1cc(-c2cc(-c3ccc(Cl)cc3)on2)nc(NCC2CC2)n1	96	86	93	99	105	126
Cc1ccc(CCN2CC(C(=O)NCCN3CCCCCC3)CC2=O)cc1 (configuration not stated)	98	98	106	100	105	96
CCNC(=O)C1CN(S(=O)(=O)c2ccccc2)CCN1S(=O)(=O)c1ccccc1 (configuration not stated)	101	106	105	103	93	96
O=C(CSc1nc2ccsc2c(=O)n1CC1CCC(C(=O)O)CC1)c1ccc(F)cc1 (configuration not stated)	74	215*	259*	880*	109	224*
CC(C(=O)Nc1ccccc1)N(C)CCOc1ccccc1 (configuration not stated)	40*[may fluoresce violet]	61	?	299*[may fluoresce violet]	95	97
COc1ccccc1C(=O)N(CCC1CCCN1C)c1nc2ccccc2s1 (configuration not stated)	105	110	95	102	127	104
CSc1nc2ccc(S(N)(=O)=O)cc2s1	97	92	90	100	109	89
Cc1ccc(-n2ncc(C#N)c2/N=C/N(C)C)cc1	92	102	117	267*	.	158*
O=C(Nc1ccccc1N1CCOCC1)c1ccc([N+](=O)[O-])o1	45*	22	52	68	100	40
O=C1c2ccccc2C(=O)N1CCCOCc1c[nH]c(=O)[nH]c1=O	105	109	112	102	95	100
O=C(O)c1ccc(N/N=C/C(Br)=C/c2ccccc2)cc1	107	72	98	106	88	161*
CCn1c(SCC(=O)Nc2nc3ccccc3s2)nnc1-c1ccc(Br)cc1	106	107	109	106	-18*	103
CC(C)C(=O)Nc1cccc(COc2ccccc2CN(Cc2ccccc2)C(=O)OC(C)(C)C)c1	.	.	.	.	107	.
CCn1c2ccccc2c2cc(/C=N/n3cnnc3)ccc21	87	89	93	96	82	116
Cc1ccc(Sc2ccc(NC(=O)c3ccc(S(C)(=O)=O)cc3Cl)cc2)cc1	98	100	97	102	-16*	99
Cc1cccc(OCC(=O)NCCNC(=O)c2ccccn2)c1	31*[may fluoresce violet]	?	?	?	91	?
Cc1cccc(N2C(=O)C3C4C=CC(C4)C3C2=O)c1 (configuration not stated)	48*[may fluoresce violet]	?	?	238*[may fluoresce violet]	100	93
